# Tested on: Plasmodium falciparum
# Assay: GSK_TCMDC: Inhibition of Plasmodium falciparum 3D7 in whole red blood cells, using parasite LDH activity as an index of growth. Test compounds present at 2uM
# Format: functional
row,Compound,Inhibition [%]
1,Cl.Nc1ccc(Nc2ccnc3ccc(C(F)(F)F)cc23)cc1O,98
2,COc1cc2c(C3CCN(CC4CCC(NC(=O)/C=C/c5ccc(Cl)c(Cl)c5)CC4)CC3)c[nH]c2cn1 (stereo not given),100
3,Cl.O=c1cc(NCCCNCc2cc3ccccc3s2)[nH]c2ccccc12,89
4,CC(=O)Nc1ccc(C(=O)Nc2ccc(-c3cccc(-c4nc5cc(F)ccc5[nH]4)c3)cc2)cn1,100
5,CC(C)c1ccc(NC(=O)NCC2CCCN(CCCCCNC(=O)/C=C/c3ccc(Cl)c(Cl)c3)C2)cc1 (stereo not given),98
6,Br.CCOc1ccc(OCCCON2C(=N)N=C(N)NC2(C)C)cc1,97
7,CCOc1cc(C(=O)NCCc2ccc(Cl)c(Cl)c2)ccc1-c1nc2cc(Cl)ccc2[nH]1,100
8,CC(=O)OCCN1C(=O)c2ccc3c4c(ccc(c24)C1=O)C(=O)N(CCOC(C)=O)C3=O,94
9,CCOc1ccccc1CNc1nccc(NCc2ccccc2OC)n1,87
10,Cl.O=S(=O)(c1ccc(OCc2ccc(Cl)cc2)cc1)c1cc2c(cc1OCc1ccccc1)CCN(C1CCC1)CC2,89
11,CCC(=O)N[C@@H]1CN[C@@H](C#Cc2cc3c(Nc4ccc(OCc5cccc(F)c5)c(Cl)c4)ncnc3s2)C1,82
12,CN1CCC(N2CCN(Cc3cccc(-c4ccc(-c5nc6cc(F)ccc6[nH]5)cc4)c3)CC2)CC1.O=C(O)C(F)(F)F,100
13,Cc1cc(F)ccc1-c1nc(NCCCN2CCCC2=O)nc2c1ccc(=O)n2-c1c(F)cccc1F,88
14,CCCN1CCN(c2ccc(NS(=O)(=O)c3ccc(C(=O)Nc4ccc(Cl)cc4)cc3)cc2)CC1.O=C(O)C(F)(F)F,100
15,CCCCC(CC)NC(=O)[C@H]1CNCCN1C(=O)CCCc1ccccc1.O=C(O)C(F)(F)F (stereo not given in full),94
16,Clc1cccc(Cl)c1CCNCC1CCN(CC2CCCCC2)CC1.O=C(O)C(F)(F)F,98
17,COc1ccccc1-c1sccc1C(=O)NC1(c2cc(Cl)cc(Cl)c2)CCCC1,88
18,CC(C)(C)OC(=O)Cn1cnc2cc(NC(=O)c3cc([N+](=O)[O-])cc([N+](=O)[O-])c3)ccc21,100
19,Cc1cc(NCC(c2ccccc2)c2ccccc2)nc(NCc2ccc(C(F)(F)F)cc2)n1,100
20,CCCN(CCC)C(=O)c1cc(C(=O)N[C@@H](Cc2ccccc2)[C@H](O)CNCc2cccc(OC)c2)cc(N2CCCCS2(=O)=O)c1,97

row,Compound,Inhibition [%]
1,Cc1nc(C)c(-c2ccc(Oc3ccc(Cl)cc3Cl)cc2)c(O)c1Br,98
2,COc1cccc(-c2cccc(CNC3CCN(CC4Cn5c(=O)ccc6ccc(F)c4c65)CC3)c2)c1.O=C(O)C(F)(F)F (stereo not given),99
3,Cc1ccc(Cc2c(N)nc3nc(N)nc(N)c3c2C)cc1.Cl,95
4,O=C(NC1CCC(N2CCC(O)(c3ccc(F)cc3)CC2)CC1)c1cc2ccccc2[nH]1 (stereo not given),94
5,Cc1nccn1CCNC(=O)CN1CCC2(CCC1=O)CC(=O)c1ccccc1O2 (stereo not given),98
6,COc1ccc2nccc([C@@H](O)CN3CCC(NCCOc4ccccc4C#N)CC3)c2c1.O=C(O)C(=O)O,100
7,CC(C)[C@H](NC(=O)c1ccc(O)c(-c2cccc(C(F)(F)F)c2)c1)C(=O)NC1CCCc2ccccc21 (stereo not given in full),82
8,O=C(Nc1cccc(F)c1)N[C@H]1CCN(CCCCCNC(=O)C2CC2c2ccc(Cl)c(Cl)c2)C1 (stereo not given in full),90
9,COc1ccc(NC(=O)N2CCN(CCCCCNC(=O)/C=C/c3ccc(C(F)(F)F)cc3)CC2)cc1Cl,94
10,Clc1ccc2c(NN=Cc3cccnc3)ccnc2c1,100
11,CN1CCC(C(=O)Nc2ccc(-c3cccc(-c4nc5cc(F)ccc5[nH]4)c3)cc2)CC1,100
12,Cl.O=C(Nc1ccc(C(=O)OCC2CCCN3CCCCC23)cc1)c1ccc([N+](=O)[O-])cc1 (stereo not given),95
13,Nc1ccc(Oc2ccc(Cc3cnc(N)nc3N)cc2)cc1,86
14,Cl.O=C(Nc1cccc(C2=NCCCN2)c1)Nc1cccc(C2=NCCCN2)c1,81
15,NC1=NC(c2ccccc2)(c2ccccc2)C(=O)N1Cc1ccc(-c2cccnc2)cc1.O=CO,99
16,O=[N+]([O-])c1ccc(-n2nc(Cc3ccccc3)n(Cc3cccc(F)c3)c2=S)c(C(F)(F)F)c1,100
17,COc1ccccc1CNC(=O)C(=O)Nc1c(-c2ccccc2)[nH]c2ccccc12,99
18,O=C(Nc1ccc(OC2CCN(Cc3ccc(F)cc3)CC2)c(Cl)c1)c1ccc(F)cc1.O=C(O)C(F)(F)F,97
19,COc1ccc2c(N/N=C/c3ccccc3[N+](=O)[O-])cc(C)nc2c1,100
20,Cc1ccc(-n2c(Cc3cccc4ccccc34)nnc2SCCC#N)c(C)c1,95

# Tested on: Plasmodium falciparum
# Assay: GSK_TCMDC: Inhibition of Plasmodium falciparum Dd2 in whole red blood cells, using parasite LDH activity as an index of growth. Test compounds present at 2uM
# Format: functional
row,Compound,Inhibition [%]
1,Cl.Nc1ccc(Nc2ccnc3ccc(C(F)(F)F)cc23)cc1O,59
2,COc1cc2c(C3CCN(CC4CCC(NC(=O)/C=C/c5ccc(Cl)c(Cl)c5)CC4)CC3)c[nH]c2cn1 (stereo not given),100
3,Cl.O=c1cc(NCCCNCc2cc3ccccc3s2)[nH]c2ccccc12,0
4,CC(=O)Nc1ccc(C(=O)Nc2ccc(-c3cccc(-c4nc5cc(F)ccc5[nH]4)c3)cc2)cn1,84
5,CC(C)c1ccc(NC(=O)NCC2CCCN(CCCCCNC(=O)/C=C/c3ccc(Cl)c(Cl)c3)C2)cc1 (stereo not given),6
6,Br.CCOc1ccc(OCCCON2C(=N)N=C(N)NC2(C)C)cc1,94
7,CCOc1cc(C(=O)NCCc2ccc(Cl)c(Cl)c2)ccc1-c1nc2cc(Cl)ccc2[nH]1,47
8,CC(=O)OCCN1C(=O)c2ccc3c4c(ccc(c24)C1=O)C(=O)N(CCOC(C)=O)C3=O,1
9,CCOc1ccccc1CNc1nccc(NCc2ccccc2OC)n1,66
10,Cl.O=S(=O)(c1ccc(OCc2ccc(Cl)cc2)cc1)c1cc2c(cc1OCc1ccccc1)CCN(C1CCC1)CC2,13
11,CCC(=O)N[C@@H]1CN[C@@H](C#Cc2cc3c(Nc4ccc(OCc5cccc(F)c5)c(Cl)c4)ncnc3s2)C1,0
12,CN1CCC(N2CCN(Cc3cccc(-c4ccc(-c5nc6cc(F)ccc6[nH]5)cc4)c3)CC2)CC1.O=C(O)C(F)(F)F,100
13,Cc1cc(F)ccc1-c1nc(NCCCN2CCCC2=O)nc2c1ccc(=O)n2-c1c(F)cccc1F,80
14,CCCN1CCN(c2ccc(NS(=O)(=O)c3ccc(C(=O)Nc4ccc(Cl)cc4)cc3)cc2)CC1.O=C(O)C(F)(F)F,50
15,CCCCC(CC)NC(=O)[C@H]1CNCCN1C(=O)CCCc1ccccc1.O=C(O)C(F)(F)F (stereo not given in full),0
16,Clc1cccc(Cl)c1CCNCC1CCN(CC2CCCCC2)CC1.O=C(O)C(F)(F)F,94
17,COc1ccccc1-c1sccc1C(=O)NC1(c2cc(Cl)cc(Cl)c2)CCCC1,95
18,CC(C)(C)OC(=O)Cn1cnc2cc(NC(=O)c3cc([N+](=O)[O-])cc([N+](=O)[O-])c3)ccc21,97
19,Cc1cc(NCC(c2ccccc2)c2ccccc2)nc(NCc2ccc(C(F)(F)F)cc2)n1,79
20,CCCN(CCC)C(=O)c1cc(C(=O)N[C@@H](Cc2ccccc2)[C@H](O)CNCc2cccc(OC)c2)cc(N2CCCCS2(=O)=O)c1,99

row,Compound,Inhibition [%]
1,Cc1nc(C)c(-c2ccc(Oc3ccc(Cl)cc3Cl)cc2)c(O)c1Br,94
2,COc1cccc(-c2cccc(CNC3CCN(CC4Cn5c(=O)ccc6ccc(F)c4c65)CC3)c2)c1.O=C(O)C(F)(F)F (stereo not given),15
3,Cc1ccc(Cc2c(N)nc3nc(N)nc(N)c3c2C)cc1.Cl,8
4,O=C(NC1CCC(N2CCC(O)(c3ccc(F)cc3)CC2)CC1)c1cc2ccccc2[nH]1 (stereo not given),8
5,Cc1nccn1CCNC(=O)CN1CCC2(CCC1=O)CC(=O)c1ccccc1O2 (stereo not given),4
6,COc1ccc2nccc([C@@H](O)CN3CCC(NCCOc4ccccc4C#N)CC3)c2c1.O=C(O)C(=O)O,99
7,CC(C)[C@H](NC(=O)c1ccc(O)c(-c2cccc(C(F)(F)F)c2)c1)C(=O)NC1CCCc2ccccc21 (stereo not given in full),25
8,O=C(Nc1cccc(F)c1)N[C@H]1CCN(CCCCCNC(=O)C2CC2c2ccc(Cl)c(Cl)c2)C1 (stereo not given in full),1
9,COc1ccc(NC(=O)N2CCN(CCCCCNC(=O)/C=C/c3ccc(C(F)(F)F)cc3)CC2)cc1Cl,0
10,Clc1ccc2c(NN=Cc3cccnc3)ccnc2c1,86
11,CN1CCC(C(=O)Nc2ccc(-c3cccc(-c4nc5cc(F)ccc5[nH]4)c3)cc2)CC1,5
12,Cl.O=C(Nc1ccc(C(=O)OCC2CCCN3CCCCC23)cc1)c1ccc([N+](=O)[O-])cc1 (stereo not given),25
13,Nc1ccc(Oc2ccc(Cc3cnc(N)nc3N)cc2)cc1,5
14,Cl.O=C(Nc1cccc(C2=NCCCN2)c1)Nc1cccc(C2=NCCCN2)c1,70
15,NC1=NC(c2ccccc2)(c2ccccc2)C(=O)N1Cc1ccc(-c2cccnc2)cc1.O=CO,94
16,O=[N+]([O-])c1ccc(-n2nc(Cc3ccccc3)n(Cc3cccc(F)c3)c2=S)c(C(F)(F)F)c1,100
17,COc1ccccc1CNC(=O)C(=O)Nc1c(-c2ccccc2)[nH]c2ccccc12,91
18,O=C(Nc1ccc(OC2CCN(Cc3ccc(F)cc3)CC2)c(Cl)c1)c1ccc(F)cc1.O=C(O)C(F)(F)F,95
19,COc1ccc2c(N/N=C/c3ccccc3[N+](=O)[O-])cc(C)nc2c1,100
20,Cc1ccc(-n2c(Cc3cccc4ccccc34)nnc2SCCC#N)c(C)c1,98
